ANO1 block – TMEM16A chloride channel inhibitors, primary screen, cell-based, HTS; Anoctamin-1 (Mus musculus), Q8BHY3; HEK293 TMEM16A/YFP iodide influx fluorescence, ionomycin; normalized B-score (activity score, 25-100; higher = stronger inhibition) at 10 µM; 310,000 compounds, 1.2% hits; AID 588511, 2011;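 active = ratio plate-corrected score three or more library SD toward inhibition, starting fluorescence score within five deviations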;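 also: score derived from kinetic fluorescence span divided by baseline fluorescence per well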
CHT inh – inhibitors of human choline transporter CHT. High affinity choline transporter 1 (Homo sapiens), Q9GZV3. CHT-expressing cells, membrane potential dye, choline response; hits give low values. B-score at 10 µM. 310,000 compounds, 0.86% hits. AID 488975, 2010;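 active = B-score over 3 SD under the library average, and starting fluorescence ratio not unusually high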;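 also: choline stimulus applied at its EC90 after an EC20 pre-addition; B-score computed on integrated fluorescence ratio after choline addition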
CHT PAM – CHT positive allosteric modulators, primary screen, cell-based, membrane potential dye, choline EC20 | B-score at 10 µM | 310,000 compounds, 0.49% hits | CHT-expressing cells; hits give high values; LV-AA mutant CHT in HEK293 cells | High affinity choline transporter 1 (Homo sapiens), Q9GZV3;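 active = initial fluorescence not abnormally high and integrated response B-score, plate-corrected, over 3 SD above library mean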
PKA-R1A activ – activators of PKA-R1A holoenzyme, primary screen, biochemical, fluorescence polarization, Cy5-IP20, bovine R1A, mouse PKAc; cAMP-dependent protein kinase type I-alpha regulatory subunit (Bos taurus) + …; PKA-R1A dissociation; scaled: DMSO 0%, 113 µM cGMP 100%; activation, % at 11.4 µM; 340,000 compounds, 0.083% hits; AID 504707, 2011;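 active = percent activation above the mean of all tested compounds plus 3 SD, cut at about 19% in these data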;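 also: higher means more PKAc released from R1A so a rise in polarization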
ANO1 activ – TMEM16A chloride channel activators or potentiators, primary screen, cell-based, HTS; Anoctamin-1 (Mus musculus), Q8BHY3; HEK293 TMEM16A/YFP-H148Q/I152L, iodide quench fluorescence; hits give low values; B-score at 10 µM; 340,000 compounds, 0.3% hits; AID 623877, 2012;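 active = fluorescence-ratio B-score plate-corrected deviation score at least 3 library SD below zero, with starting fluorescence score within 5 deviations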;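 also: channel opened by trigger with iodide after compound preincubation; score built on the fluorescence ratio of max minus min over baseline; more negative score means more quench and so TMEM16A activation or potentiation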
PKA-R2B act – activators of PKA-R2B holoenzyme, primary screen, biochemical, fluorescence polarization, Cy5-IP20, human | activation, % at 11.4 µM | 340,000 compounds, 0.079% hits | PKA-R2B holoenzyme dissociation; R2B truncated from residue 108, S112A mutant; 0% DMSO only, 100% 113 µM cGMP | cAMP-dependent protein kinase catalytic subunit beta (Homo sapiens) + cAMP-dependent …;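 active = activation above a cutoff set at the mean over all compounds plus 3 SD, cut at about 18% in these data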;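 also: higher means more holoenzyme dissociation and a rise in polarization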
CHT activ conf – CHT activators, confirmation, cell-based, membrane potential dye, duplicate; AID 504833, 2011; CHT-expressing cells, membrane potential dye fluorescence (FDSS); % of choline EC20–EC90 response window; HEK293 expressing CHT LV-AA mutant; choline added at its EC20; activation, % at 10 µM; 2,500 compounds, 91% hits; shares compounds with CHT PAM;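 active = primary screen active, with duplicate mean activation above negative control mean plus 3 SD, cut at about 11% in these data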
HEK293 MP dye – membrane potential response in parental HEK293 cells, counter-screen for CHT activator project, cell-based, membrane potential dye; shares compounds with CHT PAM; membrane potential dye fluorescence (FDSS); measured after EC20 choline addition; ratio readout change at 10 µM, hits read low; 2,500 compounds, 62% hits; AID 623908, 2012;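 active = duplicate-averaged ratio beyond 3 SD from buffer wells, up or down, though filed actives are nearly all decreases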
Starred values were filed as active, the others as inactive; i = inactive; / = no result shown; ! = not active in a repeat. Compounds with a hit are over-represented: about 2.5% of the library has one in this group of screens.

SMILES | ANO1 block | CHT inh | CHT PAM | PKA-R1A activ | ANO1 activ | PKA-R2B act | CHT activ conf | HEK293 MP dye
CCOc1nc(N=C(N)N)nc2c(C)cccc12 | i | i | 6.61* | -2.8 | i | 6.3 | 53.9* | -60.2*
CCc1cc(=O)oc2cc(C)cc(OC(C)C(=O)NC3CCN(Cc4ccccc4)CC3)c12 (configuration not stated) | i | i | i | -6.0 | i | 2.3 | 53.5* | -45*
COc1ccc(-c2cc(C(=O)Nc3sc4c(c3C#N)CCCC4)c3ccccc3n2)cc1 | i | i | i | -11.5 | i | 2.8 | / | /
O=C(NCCc1ccccc1)c1cc2sccc2n1Cc1ccccc1 | i | i | i | -6.3 | / | -4.6 | / | /
Cn1c(N)c(C(=O)CSc2nc(C3CC3)n(-c3ccccc3)n2)c(=O)[nH]c1=O | / | / | / | -5.4 | i | -3.8 | / | /
Cc1cc(N2CC(C)OC(C)C2)nc2ccccc12 (configuration not stated) | i | i | 6.62* | 2.4 | i | -0.1 | 27.7* | -54.5*
S=C(Nc1ccc(Cl)cc1)c1sc(N2CCCCC2)nc1N1CCOCC1 | i | i | i | -6.3 | i | 11.6 | / | /
CC1C(=O)N(Cc2cn(CCC3OCCCO3)nn2)CCS(=O)(=O)N1Cc1ccc(-c2ccc(F)nc2)cc1 (configuration not stated) | / | / | / | -9.8 | / | -0.1 | / | /
CCOC(=O)c1c(C)n(C)c2ccc(OC)c(NC(=O)CCN3CCC(Cc4ccccc4)CC3)c12 | i | i | i | -12.3 | i | -18.8 | 7.3 | i
COc1ccccc1CNC(=O)c1ccc(NC2=NC3CS(=O)(=O)CC3S2)cc1 (configuration not stated) | i | i | i | -2.6 | i | 7.9 | / | /
CCOC(=O)c1cnc2cc(C)ccn2c1=O | i | i | 8.47* | -1.5 | i | 1.5 | 51.8* | -48.8*
CCCCN(CCCC)CC(O)CN(c1cc([N+](=O)[O-])ccc1OC)S(=O)(=O)c1ccccc1 (configuration not stated) | i | i | 11.2* | 3.5 | i | -2.0 | 53.2* | -44.7*
O=C(COC(=O)c1cccnc1Cl)c1ccc(OC(F)F)cc1 | i | i | i | 1.0 | i | -4.0 | / | /
Cc1ccccc1-c1cc(C(=O)NCc2ccc3c(c2)OCO3)n(CC2CC(c3cccnc3)=NO2)n1 (configuration not stated) | / | / | / | 5.6 | i | 1.9 | / | /
COc1ccc(C2OC(=O)CC2C(=O)NCc2ccccc2Cl)cc1OC (configuration not stated) | i | i | i | -3.1 | i | -5.2 | / | /
O=C(NC1CCCCC1)C(c1cccs1)N(Cc1cccs1)C(=O)c1ccco1 (configuration not stated) | i | i | i | 6.2 | i | -0.3 | 29.1* | i
Oc1ccc(-c2cn3ccccc3n2)cc1O | i | i | i | 0.8 | i | 8.1 | 37.1* | -42.1*
CCOC(=O)C(C)On1c(-c2ccccc2)nc2ccc([N+](=O)[O-])cc21 (configuration not stated) | i | i | i | -4.5 | i | 5.3 | 15.8* | -20.2*
S=C(NCCCN1CCOCC1)Nc1ccc(N2CCOCC2)cc1 | i | i | i | -6.0 | i | 4.4 | / | /
